Structures are written as SMILES. Records with an inconclusive call do not appear. A number with no mark means an inactive call. The source made the active and inactive calls. Calls follow the shape of the dose curve; as a rule, active = well fitted inhibition curve with a large enough effect; inconclusive = small, poorly fitted or top-dose-only effect; inactive = flat fitted curve, though single readings scatter.

The source of these data is PubChem BioAssay (NCATS).
% is scaled to controls: 0 for no effect and ±100 for the full control effect; potency is read from the fitted curve at half-maximal effect.
Also: nearly all actives have a fitted effect of over 60% in size.

For one test, the system named is NIH3T3. As to the kind of experiment: Cytotoxic Profiling of Annotated Libraries Using Quantitative High-Throughput Screening (AID 1296008). The conditions noted are these: Five cell lines viability, CellTiter-Glo ATP luminescence, 48-72 h; max response: hits give low values. The method, boiled down:
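Cytotoxicity was measured as CellTiter-Glo ATP luminescence, read after 10 min at room temperature. Compound treatment of the cells lasted 48 or 72 hr at 37 degrees Celsius in a qHTS format.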
On to `CC1=C(/C=C/C(C)=C/C=C/C(C)=C/C(=O)O)C(C)(C)CCC1`, for which the max response was -0.598%.

On to `CCN(CC)CCNC(=O)c1c(C)[nH]c(/C=C2\C(=O)Nc3ccc(F)cc32)c1C`, for which the max response is -10.6%.

On to `CC(=O)Oc1ccc(C2(c3ccc(OC(C)=O)cc3)C(=O)Nc3ccccc32)cc1`, for which the max response is -14.8%.

For the compound `CN1CCN(C2Cc3ccccc3Sc3ccc(Cl)cc32)CC1` (stereo not drawn), the max response is -9.64%.

On to `CC(CN(C)C)CN1c2ccccc2CCc2ccccc21` (stereo not drawn), for which the max response was 4.54%.

For the compound `OCc1cc(C(O)CNCCCCCCOCCCCc2ccccc2)ccc1O` (stereo not drawn), the max response is -10.4%.

With `NC1[C@H]2CN(c3nc4c(cc3F)c(=O)c(C(=O)O)cn4-c3ccc(F)cc3F)C[C@@H]12` (stereo partly drawn), the Potency was 16.8 µM (active).

As to `CN(C)CCC=C1c2ccccc2CCc2ccccc21`, the max response is -1.26%.

The next test relates to HACAT. Kind of test: qHTS assay to identify novel small-molecules to repurpose for Merkel cell carcinoma treatment (AID 1296009). The conditions noted are these: MCC and control cell lines, CellTiter-Glo viability, 72 h; at 44.8 µM (top of the series) unless noted. The method, boiled down: (§1)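 Cell viability measured by CellTiter-Glo following 72 hr compound treatment at 37 degree celsius, with NPC and MIPE libraries tested in 8- and 11-point concentration series.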
(In general: qHTS replaces the single test concentration by a dilution series.)
On to `CN1CCCCC1CCN1c2ccccc2Sc2ccc(S(C)=O)cc21` (stereo not drawn), for which the compound was classed as inactive.

For `CSc1ccc2c(c1)C(N1CCN(C)CC1)Cc1ccccc1S2` (stereo not drawn), the call was inactive.

`O=C1Nc2ccc(Cl)cc2[C@@](C#CC2CC2)(C(F)(F)F)O1`: the call was inactive.

Consider `NC(=O)N/N=C/c1ccc([N+](=O)[O-])o1`, for which the result was inactive.

With `C=Cc1c(C)c2cc3[nH]c(cc4nc(cc5nc(cc1[nH]2)C(C)=C5CCC(=O)O)C(CCC(=O)O)=C4C)c(C)c3C=C`, the outcome was inactive.

Regarding `CN1CCN(C2Cc3ccccc3Sc3ccc(Cl)cc32)CC1` (stereo not drawn), the call was inactive.

On to `COc1ccc2cc1Oc1ccc(cc1)C[C@H]1c3c(cc4c(c3Oc3cc5c(cc3OC)CCN(C)[C@@H]5C2)OCO4)CCN1C`, for which the call was inactive.

As to `CN(C)CCC=C1c2ccccc2CCc2ccccc21`, the compound was classed as inactive.

In a further test the test system is HEK293T. The description is as above. The conditions noted are these: MCC and control cell lines, CellTiter-Glo viability, 72 h; at 44.8 µM (top of the series) unless noted. The method, boiled down:
as §1
As to `CCN(CC)C(C)CN1c2ccccc2Sc2ccccc21` (stereo not drawn), the result was inactive.

On to `C[C@]12C[C@H](O)[C@H]3[C@@H](CCC4=CC(=O)CC[C@@]43C)[C@@H]1CC[C@@H]2C(=O)CO`, for which the outcome was inactive.

As for `CN1[C@@H]2CC(OC(=O)[C@H](CO)c3ccccc3)C[C@H]1[C@@H]1O[C@@H]12` (stereo partly drawn), the compound was classed as inactive.

As to `O=C1NC(=O)[C@@]2(CCOc3ccc(F)cc32)N1`, the call was inactive.

Another test has as its system MCC-13. The test is described as above. The settings on record: MCC and control cell lines, CellTiter-Glo viability, 72 h; series mostly up to 46 µM; activity change, negative = cytotoxicity: at the top concentration. The method, boiled down:
as §1
In general terms: Cellular ATP, detected with luciferase, serves as a proxy for viable cell number.
For `C[C@](N)(Cc1ccc(O)cc1)C(=O)O`, the activity change, negative = cytotoxicity is 6.34% [at 4.84 µM].

In the case of `CCN(CC)C(C)CN1c2ccccc2Sc2ccccc21` (stereo not drawn), the “activity change, negative = cytotoxicity” value was 3.28%.

As to `CN1CCCCC1CCN1c2ccccc2Sc2ccc(S(C)=O)cc21` (stereo not drawn), the “activity change, negative = cytotoxicity” value was -0.274%.

Regarding `CSc1ccc2c(c1)C(N1CCN(C)CC1)Cc1ccccc1S2` (stereo not drawn), the “activity change, negative = cytotoxicity” value was -11.7%.

`CC(=O)c1ccc2c(c1)N(CCCN(C)C)c1ccccc1S2`: the “activity change, negative = cytotoxicity” value is -1.09%.

Take `CCN(CC)CCSC(=O)C(c1ccccc1)c1ccccc1`: the “activity change, negative = cytotoxicity” value is -15.8%.

As for `CC(C)c1c(C(=O)Nc2ccccc2)c(-c2ccccc2)c(-c2ccc(F)cc2)n1CC[C@@H](O)C[C@@H](O)CC(=O)O`, the Potency was 23.7 µM (active).

In the case of `CC1(C)Oc2ccc(C#N)cc2[C@@H](N2CCCC2=O)[C@@H]1O`, the “activity change, negative = cytotoxicity” value was 16.2%.

As for `NC(=O)N/N=C/c1ccc([N+](=O)[O-])o1`, the Potency result is “inactive”.

Take `CCN(CC)CCCC(C)Nc1c2ccc(Cl)cc2nc2ccc(OC)cc12` (stereo not drawn): the Potency was 23.7 µM (active).

Take `C[C@]12C[C@H](O)[C@H]3[C@@H](CCC4=CC(=O)CC[C@@]43C)[C@@H]1CC[C@@H]2C(=O)CO`: the “activity change, negative = cytotoxicity” value is -0.782%.

Take `CCCCN(CCCC)CC(O)c1cc(Cl)cc2c1-c1ccc(Cl)cc1/C2=C/c1ccc(Cl)cc1` (stereo not drawn): the “activity change, negative = cytotoxicity” value is -1.11%.

With `C=Cc1c(C)c2cc3[nH]c(cc4nc(cc5nc(cc1[nH]2)C(C)=C5CCC(=O)O)C(CCC(=O)O)=C4C)c(C)c3C=C`, the “activity change, negative = cytotoxicity” value is 0.478%.

As for `CC1=C(/C=C/C(C)=C/C=C/C(C)=C/C(=O)O)C(C)(C)CCC1`, the “activity change, negative = cytotoxicity” value is -5.18%.

Take `CCN(CC)CCNC(=O)c1c(C)[nH]c(/C=C2\C(=O)Nc3ccc(F)cc32)c1C`: the Potency is 23.7 µM (active).

For the compound `CC(=O)Oc1ccc(C2(c3ccc(OC(C)=O)cc3)C(=O)Nc3ccccc32)cc1`, the “activity change, negative = cytotoxicity” value is 1.21%.

In the case of `CN1CCN(C2Cc3ccccc3Sc3ccc(Cl)cc32)CC1` (stereo not drawn), the “activity change, negative = cytotoxicity” value is -17%.

Regarding `CC(CN(C)C)CN1c2ccccc2CCc2ccccc21` (stereo not drawn), the “activity change, negative = cytotoxicity” value is 0.55%.

As for `OCc1cc(C(O)CNCCCCCCOCCCCc2ccccc2)ccc1O` (stereo not drawn), the “activity change, negative = cytotoxicity” value is -1.16%.

As to `COC(=O)C1=C(C)NC(C)=C(C(=O)OC)C1c1ccccc1[N+](=O)[O-]`, the “activity change, negative = cytotoxicity” value was -9.88%.

In the case of `COc1ccc2cc1Oc1ccc(cc1)C[C@H]1c3c(cc4c(c3Oc3cc5c(cc3OC)CCN(C)[C@@H]5C2)OCO4)CCN1C`, the “activity change, negative = cytotoxicity” value is -17.7%.

As for `CN(C)CCOC(C)(c1ccccc1)c1ccccn1` (stereo not drawn), the “activity change, negative = cytotoxicity” value was -6.18%.

For the compound `CN1[C@@H]2CC(OC(=O)[C@H](CO)c3ccccc3)C[C@H]1[C@@H]1O[C@@H]12` (stereo partly drawn), the “activity change, negative = cytotoxicity” value is 9.1%.
